# The full ranking holds about 16,000 sequences; the median of “rpm ratio (pull-down/input)” is about 0.94, and the highest 2% start at about 1.7. This excerpt belongs to a sample that is enriched for the highest values.
# Target: T1, MBP-FoxP1dN (Mus musculus, UniProt P58462 326-579)
# T1 sequence: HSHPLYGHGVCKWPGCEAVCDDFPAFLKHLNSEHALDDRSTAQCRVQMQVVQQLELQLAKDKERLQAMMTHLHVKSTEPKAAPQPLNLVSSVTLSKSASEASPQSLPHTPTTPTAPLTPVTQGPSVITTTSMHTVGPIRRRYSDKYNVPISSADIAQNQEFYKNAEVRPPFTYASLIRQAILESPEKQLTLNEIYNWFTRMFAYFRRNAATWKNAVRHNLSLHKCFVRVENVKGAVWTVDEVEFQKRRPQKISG
# Experiment: PD-seq (MBP pull-down with sequencing); 20 mM Tris-HCl pH 7.5, 100 mM NaCl, 1.5 mM MgCl2, 0.4 uM protein, 0.1 uM dsDNA library, 30 min, room temperature, amylose pull-down; high values mean tight binding
# Conditions: protein: recombinant; tags: His6-MBP; chain copies: 2; dsDNA, one strand shown
# Summary of the method: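 The N-terminus-lacking fragment of mouse FoxP3 or FoxP1 carried a His6-MBP tag and was expressed in E. coli. At 0.4 µM it was incubated with 0.1 µM Klenow-filled degenerate double-stranded DNA library for 30 min at room temperature in Tris pH 7.5 buffer with NaCl and MgCl2, and complexes were caught on amylose resin, washed three times, released with proteinase K, PCR-barcoded and Illumina-sequenced. Binding is reads-per-million enrichment of pull-down over input with replicates pooled.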
row,Sequence,binding signal
1,GATGATTGTTCTCCCAGCTGATGAATTTTGTCTGTCGAGTAAACAAATTTTCCTAATCTTTCTGTTCAAGCGCCATCTAC,1.02 RPM ratio (pull-down/input)
2,GATGATTGTTCTCCCAGCTGATGAATTACATTTATCGAGTAAACAAATTTTCCTAATCTTTCTGTTCAAGCGCCATCTAC,1.52 RPM ratio (pull-down/input)
3,GATGATTGTTCTCCCAGCTGATGAATTTGTGTTATCGAGTAAACAAATTTTCCTAATCTTTCTGTTCAAGCGCCATCTAC,2.08 RPM ratio (pull-down/input)
4,GATGATTGTTCTCCCAGCTGATGAATTCTTGTATTCGAGTAAACAAATTTTCCTAATCTTTCTGTTCAAGCGCCATCTAC,1.72 RPM ratio (pull-down/input)
5,GATGATTGTTCTCCCAGCTGATGAATTACTCCAATCGAGTAAACAAATTTTCCTAATCTTTCTGTTCAAGCGCCATCTAC,1.1 RPM ratio (pull-down/input)
6,GATGATTGTTCTCCCAGCTGATGAATTTTTGACGTCGAGTAAACAAATTTTCCTAATCTTTCTGTTCAAGCGCCATCTAC,0.91 RPM ratio (pull-down/input)
7,GATGATTGTTCTCCCAGCTGATGAATTGTTGTCTTCGAGTAAACAAATTTTCCTAATCTTTCTGTTCAAGCGCCATCTAC,2.29 RPM ratio (pull-down/input)
8,GATGATTGTTCTCCCAGCTGATGAATTCTCTCCCTCGAGTAAACAAATTTTCCTAATCTTTCTGTTCAAGCGCCATCTAC,0.835 RPM ratio (pull-down/input)
9,GATGATTGTTCTCCCAGCTGATGAATTCTCTGTATCGAGTAAACAAATTTTCCTAATCTTTCTGTTCAAGCGCCATCTAC,0.938 RPM ratio (pull-down/input)
10,GATGATTGTTCTCCCAGCTGATGAATTTGTTATGTCGAGTAAACAAATTTTCCTAATCTTTCTGTTCAAGCGCCATCTAC,1.55 RPM ratio (pull-down/input)
11,GATGATTGTTCTCCCAGCTGATGAATTGATATTGTCGAGTAAACAAATTTTCCTAATCTTTCTGTTCAAGCGCCATCTAC,2.35 RPM ratio (pull-down/input)
12,GATGATTGTTCTCCCAGCTGATGAATTTGTAATGTCGAGTAAACAAATTTTCCTAATCTTTCTGTTCAAGCGCCATCTAC,1.26 RPM ratio (pull-down/input)
13,GATGATTGTTCTCCCAGCTGATGAATTATCAATATCGAGTAAACAAATTTTCCTAATCTTTCTGTTCAAGCGCCATCTAC,1.96 RPM ratio (pull-down/input)
14,GATGATTGTTCTCCCAGCTGATGAATTCAGCACATCGAGTAAACAAATTTTCCTAATCTTTCTGTTCAAGCGCCATCTAC,0.96 RPM ratio (pull-down/input)
15,GATGATTGTTCTCCCAGCTGATGAATTAGTGCAGTCGAGTAAACAAATTTTCCTAATCTTTCTGTTCAAGCGCCATCTAC,0.937 RPM ratio (pull-down/input)
16,GATGATTGTTCTCCCAGCTGATGAATTGTGTGTTTCGAGTAAACAAATTTTCCTAATCTTTCTGTTCAAGCGCCATCTAC,1.57 RPM ratio (pull-down/input)
17,GATGATTGTTCTCCCAGCTGATGAATTGTTATCATCGAGTAAACAAATTTTCCTAATCTTTCTGTTCAAGCGCCATCTAC,1.73 RPM ratio (pull-down/input)
18,GATGATTGTTCTCCCAGCTGATGAATTTTTGCAATCGAGTAAACAAATTTTCCTAATCTTTCTGTTCAAGCGCCATCTAC,1.26 RPM ratio (pull-down/input)
19,GATGATTGTTCTCCCAGCTGATGAATTCATATTGTCGAGTAAACAAATTTTCCTAATCTTTCTGTTCAAGCGCCATCTAC,1.9 RPM ratio (pull-down/input)
20,GATGATTGTTCTCCCAGCTGATGAATTATCTGTATCGAGTAAACAAATTTTCCTAATCTTTCTGTTCAAGCGCCATCTAC,1.1 RPM ratio (pull-down/input)
21,GATGATTGTTCTCCCAGCTGATGAATTAGACGGGTCGAGTAAACAAATTTTCCTAATCTTTCTGTTCAAGCGCCATCTAC,0.832 RPM ratio (pull-down/input)
22,GATGATTGTTCTCCCAGCTGATGAATTGTATTAATCGAGTAAACAAATTTTCCTAATCTTTCTGTTCAAGCGCCATCTAC,1.24 RPM ratio (pull-down/input)
23,GATGATTGTTCTCCCAGCTGATGAATTCCGTCCTTCGAGTAAACAAATTTTCCTAATCTTTCTGTTCAAGCGCCATCTAC,0.801 RPM ratio (pull-down/input)

row,Sequence,binding signal
1,GATGATTGTTCTCCCAGCTGATGAATTCGTCTTGTCGAGTAAACAAATTTTCCTAATCTTTCTGTTCAAGCGCCATCTAC,0.827 RPM ratio (pull-down/input)
2,GATGATTGTTCTCCCAGCTGATGAATTTTACACATCGAGTAAACAAATTTTCCTAATCTTTCTGTTCAAGCGCCATCTAC,1.11 RPM ratio (pull-down/input)
3,GATGATTGTTCTCCCAGCTGATGAATTGATGCACTCGAGTAAACAAATTTTCCTAATCTTTCTGTTCAAGCGCCATCTAC,1.72 RPM ratio (pull-down/input)
4,GATGATTGTTCTCCCAGCTGATGAATTGCTATGTTCGAGTAAACAAATTTTCCTAATCTTTCTGTTCAAGCGCCATCTAC,1.24 RPM ratio (pull-down/input)
5,GATGATTGTTCTCCCAGCTGATGAATTTTGTTGCTCGAGTAAACAAATTTTCCTAATCTTTCTGTTCAAGCGCCATCTAC,1.79 RPM ratio (pull-down/input)
6,GATGATTGTTCTCCCAGCTGATGAATTCTCACAGTCGAGTAAACAAATTTTCCTAATCTTTCTGTTCAAGCGCCATCTAC,0.875 RPM ratio (pull-down/input)
7,GATGATTGTTCTCCCAGCTGATGAATTAATGATGTCGAGTAAACAAATTTTCCTAATCTTTCTGTTCAAGCGCCATCTAC,1.2 RPM ratio (pull-down/input)
8,GATGATTGTTCTCCCAGCTGATGAATTGTTCTATTCGAGTAAACAAATTTTCCTAATCTTTCTGTTCAAGCGCCATCTAC,1.34 RPM ratio (pull-down/input)
9,GATGATTGTTCTCCCAGCTGATGAATTGCCAATTTCGAGTAAACAAATTTTCCTAATCTTTCTGTTCAAGCGCCATCTAC,1.04 RPM ratio (pull-down/input)
10,GATGATTGTTCTCCCAGCTGATGAATTGTGTACTTCGAGTAAACAAATTTTCCTAATCTTTCTGTTCAAGCGCCATCTAC,1.84 RPM ratio (pull-down/input)
11,GATGATTGTTCTCCCAGCTGATGAATTATTGCCATCGAGTAAACAAATTTTCCTAATCTTTCTGTTCAAGCGCCATCTAC,1.24 RPM ratio (pull-down/input)
12,GATGATTGTTCTCCCAGCTGATGAATTTGGTGTTTCGAGTAAACAAATTTTCCTAATCTTTCTGTTCAAGCGCCATCTAC,1.12 RPM ratio (pull-down/input)
13,GATGATTGTTCTCCCAGCTGATGAATTATAATTATCGAGTAAACAAATTTTCCTAATCTTTCTGTTCAAGCGCCATCTAC,1.37 RPM ratio (pull-down/input)
14,GATGATTGTTCTCCCAGCTGATGAATTTGCCGGATCGAGTAAACAAATTTTCCTAATCTTTCTGTTCAAGCGCCATCTAC,0.839 RPM ratio (pull-down/input)
15,GATGATTGTTCTCCCAGCTGATGAATTATTGCTGTCGAGTAAACAAATTTTCCTAATCTTTCTGTTCAAGCGCCATCTAC,1.67 RPM ratio (pull-down/input)
16,GATGATTGTTCTCCCAGCTGATGAATTAAACTCTTCGAGTAAACAAATTTTCCTAATCTTTCTGTTCAAGCGCCATCTAC,0.825 RPM ratio (pull-down/input)
17,GATGATTGTTCTCCCAGCTGATGAATTATTGATATCGAGTAAACAAATTTTCCTAATCTTTCTGTTCAAGCGCCATCTAC,1.53 RPM ratio (pull-down/input)
18,GATGATTGTTCTCCCAGCTGATGAATTATTTGTCTCGAGTAAACAAATTTTCCTAATCTTTCTGTTCAAGCGCCATCTAC,1.66 RPM ratio (pull-down/input)
19,GATGATTGTTCTCCCAGCTGATGAATTGGACGTGTCGAGTAAACAAATTTTCCTAATCTTTCTGTTCAAGCGCCATCTAC,0.855 RPM ratio (pull-down/input)
20,GATGATTGTTCTCCCAGCTGATGAATTTTTGTACTCGAGTAAACAAATTTTCCTAATCTTTCTGTTCAAGCGCCATCTAC,1.14 RPM ratio (pull-down/input)
21,GATGATTGTTCTCCCAGCTGATGAATTGATTTATTCGAGTAAACAAATTTTCCTAATCTTTCTGTTCAAGCGCCATCTAC,1.27 RPM ratio (pull-down/input)
22,GATGATTGTTCTCCCAGCTGATGAATTCTCTCGCTCGAGTAAACAAATTTTCCTAATCTTTCTGTTCAAGCGCCATCTAC,0.825 RPM ratio (pull-down/input)
23,GATGATTGTTCTCCCAGCTGATGAATTGATTGTGTCGAGTAAACAAATTTTCCTAATCTTTCTGTTCAAGCGCCATCTAC,1.35 RPM ratio (pull-down/input)

# Source: PMC12820563, “FoxP3 forms a head-to-head dimer in vivo and stabilizes its multimerization on adjacent microsatellites”
